Results filed as inconclusive are left out. Where a call stands in place of a potency, no number is given. Active and inactive are the calls of the source. Calls follow the shape of the dose curve; as a rule, active = well fitted inhibition curve with a large enough effect in the repeat runs; inconclusive = weak or mixed curves; inactive = flat fitted curve, though single readings scatter.
Target: Voltage-gated inwardly rectifying potassium channel KCNH2 (Homo sapiens) (UniProt Q12809)
Test: Human Ether-a-go-go-Related Gene (hERG) channel small molecule antagonists: fluorescence cell-based qHTS assay (AID 1671200); also: nearly all actives have a fitted effect of over 50% in size
Conditions: hERG-U2OS cells, FluxOR thallium flux fluorescence; series mostly up to 76.8 µM
Text: National Center for Advancing Translational Sciences [NCATS]
U.S. Environmental Protection Agency [EPA]
National Institutes of Environmental Health Sciences [NIEHS]
National Toxicology Program [NTP]
U.S. Food and Drug Administration [FDA]
Mutations in the hERG channel cause Long QT (LQT) syndrome. LQT syndrome is a cardiac disorder which can cause ventricle arrhythmia and sudden death. Additionally, compounds which block the hERG channel can cause acquired LQT syndrome. Several FDA approved drugs have been removed from the market due to their hERG blocking activity. A cell-based hERG channel inhibition assay can be used to screen chemical compounds that inhibit hERG channel. This assay measures hERG channel activity using thallium ions as surrogate ions to measure potassium into the cells.
Tox21 Assay Protocol Summary:
hERG-U2OS cells were resuspended in culture medium and dispensed into 1536-well, black wall/clear-bottom plates at 1000cells/well/3uL using a Multidrop Combi dispenser (Thermo Fisher, Waltham, MA). After plates were incubated at 37 C overnight, 3 uL of Loading Buffer provided by FluxOR II Potassium Ion Channel Assay kit (Thermo, Carlsbad, CA) was added to each well. The assay plates were then incubated at room temperature in the dark for 1h. […] After the assay plates were incubated at room temperature for 10 min, 1 uL of Stimulus Buffer provided by FluxOR II Potassium Ion Channel Assay kit was added into each well and fluorescence intensity (480nm excitation/540nm emission) was continuously measured for 2 min at 1 second intervals using a Functional Drug Screening System (FDSS) 7000EX kinetic plate reader (Hamamatsu, Japan).
Potency is read from the fitted curve at half-maximal effect.

Chain of Voltage-gated inwardly rectifying potassium channel KCNH2 (Homo sapiens) (Q12809 whole entry, looked up): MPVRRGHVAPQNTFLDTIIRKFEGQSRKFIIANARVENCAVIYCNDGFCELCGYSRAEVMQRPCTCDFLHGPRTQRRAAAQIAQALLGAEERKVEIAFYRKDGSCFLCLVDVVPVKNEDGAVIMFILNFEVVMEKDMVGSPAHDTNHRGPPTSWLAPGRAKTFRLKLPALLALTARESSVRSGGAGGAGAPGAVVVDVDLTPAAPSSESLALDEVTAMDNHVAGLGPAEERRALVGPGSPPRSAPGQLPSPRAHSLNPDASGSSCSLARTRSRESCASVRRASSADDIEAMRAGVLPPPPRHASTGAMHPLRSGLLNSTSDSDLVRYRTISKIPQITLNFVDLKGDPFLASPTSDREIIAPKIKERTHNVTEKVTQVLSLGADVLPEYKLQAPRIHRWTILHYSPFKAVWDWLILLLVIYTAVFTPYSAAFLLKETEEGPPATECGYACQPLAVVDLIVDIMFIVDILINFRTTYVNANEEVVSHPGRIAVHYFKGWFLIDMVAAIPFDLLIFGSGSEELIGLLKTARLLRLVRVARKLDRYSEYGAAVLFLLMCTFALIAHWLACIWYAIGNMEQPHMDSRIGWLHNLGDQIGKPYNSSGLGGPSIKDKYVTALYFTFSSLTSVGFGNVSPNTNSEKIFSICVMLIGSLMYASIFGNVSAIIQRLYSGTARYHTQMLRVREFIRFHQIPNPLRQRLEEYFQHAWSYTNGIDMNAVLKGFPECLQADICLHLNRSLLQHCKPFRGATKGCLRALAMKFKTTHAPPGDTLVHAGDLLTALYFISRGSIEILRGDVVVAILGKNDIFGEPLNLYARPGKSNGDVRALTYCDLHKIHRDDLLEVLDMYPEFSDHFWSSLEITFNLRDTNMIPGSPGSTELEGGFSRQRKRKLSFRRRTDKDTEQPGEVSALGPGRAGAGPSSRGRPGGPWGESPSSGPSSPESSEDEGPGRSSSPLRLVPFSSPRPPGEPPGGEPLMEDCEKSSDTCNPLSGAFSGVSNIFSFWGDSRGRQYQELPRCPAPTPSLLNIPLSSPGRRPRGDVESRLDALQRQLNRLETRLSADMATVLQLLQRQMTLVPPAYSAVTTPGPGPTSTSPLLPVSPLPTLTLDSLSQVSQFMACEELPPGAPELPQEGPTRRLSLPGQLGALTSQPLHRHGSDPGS

| Compound | Potency |
| --- | --- |
| CC(C)COC(=O)C(C)C | inactive |
| CC(=O)c1ccc(C)cc1 | inactive |
| COc1cc(CCC(C)=O)ccc1O | inactive |
| CCC(=O)c1cccc(Cl)c1 | inactive |
| Cc1c(F)cc2c(=O)c(C(=O)O)cn3c2c1CCC3C (stereo not given) | inactive |
| c1cc(CN2CCCCC2)cc(OCCCNc2nc3ccccc3s2)c1 | 8.49 µM (active) |
| NC(=O)c1ncn([C@@H]2O[C@H](CO)[C@@H](O)[C@H]2O)c1O | inactive |
| CSc1ccc(C=O)cc1 | inactive |
| Nc1nc(F)nc2c1ncn2[C@@H]1O[C@H](CO)[C@@H](O)[C@@H]1O | inactive |
| CC(C)[N+](C)(C)CC(O)COc1cccc2ccccc12 (stereo not given) | inactive |
| C=C(C)C(=O)NCCC[N+](C)(C)C | inactive |
| C[C@H](O)C(=O)Nc1c(I)c(C(=O)NC(CO)CO)c(I)c(C(=O)NC(CO)CO)c1I | inactive |
| C=C(C)C(=O)OCCC(C)OC(=O)C(=C)C (stereo not given) | inactive |
| Oc1ccc2c(c1)OC[C@@H](N1CCC(O)(c3ccc(F)cc3)CC1)[C@H]2O | inactive |
| CC(C)(O)Cc1ccccc1 | inactive |
| COCCOC(=O)CC#N | inactive |
| C#CC(O)CCCCC (stereo not given) | inactive |
| O=S(=O)(O)c1ccccc1O | inactive |
| CCO[Si](C)(OCC)OCC | inactive |
| CCOC(=O)Cn1c(=O)sc2cccc(Cl)c21 | inactive |

| Compound | Potency |
| --- | --- |
| OC1OC[C@@H](O)[C@H](O)[C@H]1O (stereo not given in full) | inactive |
| COc1ccc2cc(C=O)ccc2c1 | inactive |
| C1C2OC2C2C1C1CC2C2OC12 (stereo not given) | inactive |
| CNC(=O)c1c(I)c(NC(=O)CCCCC(=O)Nc2c(I)c(C(=O)O)c(I)c(C(=O)NC)c2I)c(I)c(C(=O)O)c1I | inactive |
| COC(=O)[C@H]1[C@H]2C[C@@H]3c4[nH]c5cc(OC)ccc5c4CCN3C[C@H]2C[C@@H](OC(=O)COc2ccc(OC)cc2)[C@@H]1OC | 0.601 µM (active) |
| CO[Si](CCCNCCC[Si](OC)(OC)OC)(OC)OC | inactive |
| C=CCOCC(O)CS(=O)(=O)O (stereo not given) | inactive |
| O=C(O)Cc1cc(I)c(Oc2cc(I)c(O)c(I)c2)c(I)c1 | inactive |
| COC(C(=O)O)c1ccccc1 (stereo not given) | inactive |
| C=C(C)[C@H]1CC=C(C)CC1 | inactive |
| C=C(C)C(=O)NCCCN(C)C | inactive |
| CCOC(=O)[C@H](CCc1ccccc1)N[C@@H](C)C(=O)N1CCC[C@H]1C(=O)O | inactive |
| C=C(C)C1CC=C(C)C(O)C1 (stereo not given) | inactive |
| COc1cc(C(=O)N2CCOCC2)cc(OC)c1OC | inactive |
| CN(C)N=Nc1ccccc1 | inactive |
| CC/C=C\C#N | inactive |
| OC/C=C/c1ccccc1 | inactive |
| O=C(O)/C=C/c1ccc(/C=C/C(=O)O)cc1 | inactive |
| CC(C)(C)N(CCO)CCO | inactive |
| NC1CCN(c2cccc(Cl)n2)CC1 | inactive |

Reference: PubChem BioAssay (Tox21)
